The values that follow come from PubChem BioAssay AID720541 (National Center for Advancing Translational Sciences (NCATS), 2013).

The whole screen tested about 1,300 compounds, of which about 420 (32%) were called active. Roughly 32% stayed inconclusive and do not appear here. The call rests on the fitted dose curve; in most records, active means well fitted inhibition curve with a large enough effect; inconclusive means small, poorly fitted or top-dose-only effect; inactive means no such curve, though single readings can be large or run the other way. The list shows a part of the results. A call without a number means that no potency is given here.
Potency means the concentration at half of the fitted maximal effect.

The assay concerns the target C-terminal-binding protein 1 (Homo sapiens) (UniProt Q13363). The assay is described as follows: qHTS for Inhibitors of the Phosphatase Activity of Eya2: Carboxyl-terminal binding protein (CtBP) Counterscreen for Cherry-picked Compounds. Further: nearly all actives have a fitted effect of over 65% in size. Particulars: purified protein-protein binding, AlphaScreen, 3 h; series mostly up to 46.1 µM. A digest of the protocol:
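Cherry-picked compounds (final 2.5 nM–46 uM) were incubated 2 h at RT with 25 nM CtBP-6xHIS and 25 nM GST-E1A. Alpha beads (20 ug/mL) were then added for 1 h, light-protected; DMSO and E1A peptide inhibitor wells set the normalization.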
A general note: In qHTS, concentration-response curves come from the screen itself.
Consider `CC1(C)CC(=O)c2c(oc3ccc(NS(=O)(=O)c4cccc5cccnc45)cc23)C1`, for which the Potency result was “inactive”. To `COc1ccc(-c2c(N)cnc(C(=O)O)c2C)c(OCc2ccccc2)c1OC` belongs 12 µM (active); to `Cn1c(=O)c2cc(S(=O)(=O)Nc3cccc(F)c3)ccc2n(C)c1=O`, “inactive”; to `Cc1[nH]c2ccc(C(=O)OC(C)C(=O)N(C)c3ccccc3)cc2c1C` (stereo not given), “inactive”. As to `N#Cc1c(N)n(-c2cccc(C(=O)O)c2)c2nc3ccccc3nc12`, the Potency was 10.7 µM (active). As to `Cc1ccc(S(=O)(=O)Nc2c(C)n(C)n(-c3ccccc3)c2=O)cc1C(=O)OC(C)C(=O)N(C)c1ccccc1` (stereo not given), the Potency entry is “inactive”. To `Cc1cc(O)c(-c2cc(O)c(C)cc2O)cc1O` belongs “inactive”. To `Cc1cc(Nc2ccccc2C(=O)O)n(-c2cccc(Cl)c2)n1` belongs 7.57 µM (active).

For the compound `O=C(CCS(=O)(=O)c1ccc(Br)cc1)N1CCCCCC1`, the Potency entry is “inactive”. To `COc1cc(N(C(C)=O)c2ccc(O)c(C(=O)O)c2)c2ncccc2c1` belongs 8.49 µM (active); to `O=C1c2ccccc2C(=O)N1CCCc1cn(C[C@H]2CC[C@@H]([C@@H]3CC[C@H](Cn4cc(CCCN5C(=O)c6ccccc6C5=O)nn4)O3)O2)nn1`, “inactive”; to `CCOc1ccc(S(=O)(=O)NCc2ccc(C)cc2)c2cccnc12`, “inactive”. For `COc1cc(NC(=O)c2cccs2)c(OC)cc1NC(=O)CCn1nnc2ccccc21`, the Potency is 12 µM (active). To `COc1cc2[nH]cc(C(=O)NCc3ccccc3)c(=O)c2cc1OC` belongs 3.79 µM (active); to `CC(C)CCNC(=O)c1onc(CSc2ccncc2)c1C(=O)NCCC(C)C`, “inactive”. Turning to `N#C/C(=C/c1ccc(OC(=O)c2ccc(Br)s2)cc1)c1nc2ccccc2[nH]1`, the Potency entry was “inactive”.

Regarding `Cc1ccc(-c2csc(NC(=O)c3ccccc3F)c2C(=O)O)cc1`, the Potency was 9.53 µM (active). To `Cc1ccccc1NC(=O)C1CCN(C(=O)N2CCOc3ccccc32)CC1` belongs “inactive”; to `CCc1ccc2nc3nc(C)cc(C)c3c(N)c2c1`, 10.7 µM (active).

On to `Cc1ccc(-n2nnnc2C(=Cc2ccc(N(C)C)cc2)c2nnnn2-c2ccc(C)cc2)cc1`, for which the Potency result was “inactive”.

For `COc1ccccc1CNC(=O)c1ccc2c(=O)n(CCCN3CCCC3=O)c(=S)[nH]c2c1`, the Potency result is “inactive”. To `O=C(NC1=C(Nc2ccc(F)cc2)C(=O)c2ccccc2C1=O)c1ccc(Cl)cc1` belongs “inactive”.

On to `CCOC(=O)c1c(C)oc2c1c(C=NCc1ccccn1)c(O)c1ccccc12`, for which the Potency is 15.1 µM (active). To `CN(C1=C(N2CCCCC2)C(=O)c2ccccc2C1=O)c1ccccc1` belongs 1.9 µM (active); to `O=S(c1cc(Cl)cc(Cl)c1O)c1cc(Cl)cc(Cl)c1O`, 3.38 µM (active); to `Cc1ccc(NC(=O)c2ccc3c(c2)OCO3)cc1S(=O)(=O)N1CCOCC1`, 8.49 µM (active). With `Cc1ccc(CNC(=O)c2ccc(-n3cccc3)cc2)cc1`, the Potency entry is “inactive”. To `NC(=O)C1CCN(c2oc(-c3cccs3)nc2S(=O)(=O)c2ccc(Br)cc2)CC1` belongs “inactive”; to `Cc1ccc(Nc2c(-c3ccccn3)nc3ccc(C)cn23)cc1`, 4.26 µM (active). To `CC(=O)c1cccc(-c2cnc3c(NC=O)cc(-c4ccc(N(C)C)cc4)cn23)c1` belongs “inactive”. To `CN(C)C1=C2C=CC=CC2/C(=C2/C=Cc3ccccc32)C=C1` (stereo not given) belongs 15.1 µM (active).

Regarding `COc1ccc(-n2c(CN3CCN(c4ccccc4OC)CC3)nc3ccc([N+](=O)[O-])cc3c2=O)c(OC)c1`, the Potency result was “inactive”. Take `COc1ccc(N2CCN(C(c3cccs3)C(C)NC(=O)c3ccc4c(c3)OCO4)CC2)cc1` (stereo not given): the Potency entry is “inactive”. Take `Cc1cccc(NC(=S)NC(=O)c2ccco2)n1`: the Potency is 10.7 µM (active).

With `Cc1ccc(OCC(=O)Nc2ccccc2N2CCCC2)c(C)c1`, the Potency result was “inactive”. To `Cc1ccc(C(=O)N/C(=C\c2ccco2)C(=O)NCCCn2ccnc2)cc1` belongs 3.79 µM (active); to `COC(=O)c1cc2c(ccc3ccccc32)oc1=O`, 12 µM (active).

Consider `CN(C)c1ccc(/C=C2\C=Cc3ccccc32)cc1N`, for which the Potency was 13.5 µM (active). Turning to `CCOc1cc(C=NNC(=O)c2cccc(S(=O)(=O)N3CCCC3)c2)ccc1O`, the Potency was 7.57 µM (active). Regarding `O=C1N=c2ccccc2=C1c1sc(Nc2cccc(O)c2)nc1O`, the Potency entry is “inactive”. To `Cn1nc(C(=O)Nc2nc3ccccc3[nH]2)c2ccccc2c1=O` belongs 10.7 µM (active). To `CSc1cccc(NC(=O)CCCOc2cc(=O)n(C)c3ccccc23)c1` belongs “inactive”. As to `CCOc1ccccc1O[C@H](c1ccccc1)[C@H]1CNCCO1`, the Potency result was “inactive”. To `CC1=C(/C=C/C(C)=C/C=C/C(C)=C/C(=O)Nc2ccc(O)cc2)C(C)(C)CCC1` belongs “inactive”; to `COc1ccc(N)cc1-n1c(C)ccc1C`, “inactive”. To `COc1cc(NS(=O)(=O)c2ccc(N/C=C\C(=O)c3ccc(OC)c(OC)c3)cc2)nc(OC)n1` belongs 8.49 µM (active); to `O=C(C1=C[C@H](c2ccccc2)C[C@H](OCc2ccc(CO)cc2)O1)N1CCN(Cc2ccccc2)CC1`, “inactive”.

For `Nc1ccc2c(c1)C(=O)c1cc(N)c(Cl)cc1-2`, the Potency entry is “inactive”. For the compound `N#C/C(=C\c1ccc(-c2ccc(C(=O)O)cc2)o1)C(=O)Nc1ccc(F)cc1`, the Potency is 7.57 µM (active). For `CCCCc1cc(=O)oc2cc(OCC(=O)N3CCC(C(=O)O)(c4ccccc4)CC3)ccc12`, the Potency result is “inactive”.

Regarding `N#C/C(=C\c1ccc(OC(=O)c2ccc(Cl)s2)cc1)c1nc2ccccc2[nH]1`, the Potency result was “inactive”. On to `COc1cc(NC(=O)CN2C(=O)CSc3ccc(S(=O)(=O)N4CCCC4)cc32)cc(OC)c1`, for which the Potency entry is “inactive”. Take `COc1cc(C(=O)Nc2cccc(NC(=O)c3cccs3)c2)cc(OC)c1OC`: the Potency entry was “inactive”.

Regarding `CC(=O)Oc1ccc(C(=O)Nc2cc(NC(=O)c3ccc(OC(C)=O)cc3)cc(C(=O)NC(C)(C)C)c2)cc1`, the Potency was 15.1 µM (active).

With `COc1cc(C2C(C#N)=C(N)Oc3n[nH]c(C)c32)ccc1OC(=O)c1ccccc1` (stereo not given), the Potency was 8.49 µM (active). To `COc1ccc(NC(=O)c2[nH]c(C)c(C(C)=O)c2C)cc1Cl` belongs “inactive”; to `Oc1c(C(c2cccs2)N2CCN(c3ccccc3)CC2)sc2ncnn12` (stereo not given), 19 µM (active); to `COc1cc(/C=C2\C(C)=C(C#N)c3nc(N)c(C#N)c(C)c32)ccc1OCC(=O)O`, 8.49 µM (active).

Regarding `COc1ccc(S(=O)(=O)N2CCC3CC2c2cc(N4CCOCC4)ccc23)cc1` (stereo not given), the Potency entry was “inactive”. For `CN1C(=O)NC(c2ccccc2)(C(F)(F)F)S/C1=C(/C#N)c1nnc(N2CCOCC2)n1-c1ccccc1` (stereo not given), the Potency entry is “inactive”.

For `CC1CCN(CC2C(=O)O[C@@H]3C[C@@]4(C)CCC[C@H](C)C4=C[C@H]23)CC(C)(C)C1` (stereo not given in full), the Potency entry is “inactive”. To `CCc1ccc(N=C2NC(=O)/C(=C/c3cc(OC)c(O)c(OC)c3)S2)cc1` belongs 19 µM (active); to `N#CC1=C(N)n2c(s/c(=C\c3cccs3)c2=O)=C(C#N)C1c1cccs1` (stereo not given), 13.5 µM (active); to `Cc1onc(-c2ccccc2Cl)c1C(=O)N(Cc1ccc(N(C)C)cc1)C(C)C`, “inactive”.

Regarding `Cc1cccc(C)c1OCc1cc(C(=O)N2CCN(c3ccccc3)CC2C)no1` (stereo not given), the Potency entry was “inactive”. To `COc1ccc(-c2nc(N)ncc2-c2csc(C)n2)c(O)c1` belongs “inactive”; to `Cc1ccc(C(O)c2ncc(-c3ccc4ccccc4c3)[nH]2)cc1F` (stereo not given), “inactive”; to `CCCOc1ccc(C2C3=C(Nc4nc(N)[nH]c(=O)c42)c2ccccc2C3=O)cc1` (stereo not given), 3.79 µM (active). Consider `O=C(Nc1ccon1)c1ccc(N2CCCCC2)c([N+](=O)[O-])c1`, for which the Potency result was “inactive”. To `COc1ccc(Cc2nc3c4c(ncn3n2)Oc2ccc3ccccc3c2C4c2ccc(OC)c(OC)c2)cc1` (stereo not given) belongs “inactive”. For `O=c1c2ccccc2oc2nc3n(c(=O)c12)CCCS3`, the Potency is 12 µM (active). To `CCc1nnc(NS(=O)(=O)c2ccc(NCc3cc(Cl)cc(Cl)c3O)cc2)s1` belongs 4.26 µM (active); to `Cc1cccc(S(=O)(=O)C(C#N)c2nc3ccccc3nc2N2CCOCC2)c1` (stereo not given), “inactive”.

`COCCNC(=O)c1cccc(OC2CCN(Cc3ccc(F)cc3OC)CC2)c1`: the Potency result was “inactive”. To `CCc1ccc(-c2csc(NC(=O)C3CC(=O)N(c4ccc5c(c4)OCCO5)C3)n2)cc1` (stereo not given) belongs “inactive”; to `CCc1ccc(NC(=O)COC(=O)c2ccccc2OCC(=O)N(C)C)cc1`, “inactive”. To `COc1cc(C(C(=O)NC2CCCCC2)N(C(=O)Cc2c[nH]c3ccccc23)c2ccc(C)cc2)cc(OC)c1OC` (stereo not given) belongs “inactive”; to `COc1cccc(/C=N/N2C(=O)CSC2=S)c1O`, 1.2 µM (active); to `Cc1cc(C)c2c(/C=C/c3ccc(N(C)C)cc3)ccnc2c1`, 13.5 µM (active). `CN(C)c1ccc(Sc2ccc3nc(N)nc(N)c3c2)cc1`: the Potency is 6.75 µM (active). To `Cc1nn2c(c1-c1ccccc1)NC1=C(C(=O)CCC1)C2c1ccccc1` (stereo not given) belongs “inactive”; to `O=S(=O)(Nc1cccc(-c2cn3cccnc3n2)c1)c1ccc(F)cc1`, 15.1 µM (active); to `Cc1cc(/C=C2\C=Cc3ccccc32)ccc1N(C)C`, 8.49 µM (active). To `O=C(O)C1=C[C@@H](c2csc3ccccc23)C[C@@H](OCc2ccc(CO)cc2)O1` belongs “inactive”; to `O=C(COC(=O)c1cc(=O)[nH]c2ccccc12)Nc1cccc(S(=O)(=O)N2CCOCC2)c1`, “inactive”; to `Cc1cc(C)c2c(n1)sc1c(O)cc(=O)[nH]c12`, “inactive”. On to `Cc1cc(C(=O)COC(=O)c2ccc(O)cc2)c(C)n1CCc1ccc(F)cc1`, for which the Potency result is “inactive”.

Turning to `O=C(O)c1ccc(-c2ccc(/C=c3/sc4nc5ccccc5n4c3=O)o2)cc1Cl`, the Potency is 4.26 µM (active). On to `CCN(CC)c1ccc(/C=C2\CCC(/C=C(\C#N)C(=O)Nc3ccccc3F)=C2N2CCOCC2)cc1`, for which the Potency was 23.9 µM (active). To `COC(=O)c1c(C)[nH]c(C(=O)C(C)OC(=O)C2CC(=O)N(c3ccc(C)cc3)C2)c1C` (stereo not given) belongs “inactive”; to `O=[N+]([O-])c1ccccc1/C=C\C=N\N1CCN(c2ccccc2)CC1`, “inactive”. To `CC(=O)Oc1ccc(N2C(=O)c3cccc4c([N+](=O)[O-])ccc(c34)C2=O)cc1` belongs “inactive”; to `COC(=O)c1sc2cc(C(F)(F)F)cnc2c1-c1cccnc1`, “inactive”. To `CC(=O)Nc1ccc(S(=O)(=O)O)c2cc(S(=O)(=O)O)c(N=Nc3ccc(N=Nc4ccc(S(=O)(=O)O)cc4)c4ccc(S(=O)(=O)O)cc34)c(O)c12` belongs 1.69 µM (active); to `CCC(=O)NC(=S)Nc1ccc(NC(=O)COc2ccc([N+](=O)[O-])cc2)cc1`, “inactive”.
